# Reference: the supplement of paper PMC10037445
# Over roughly 2,900 compounds, “NF-kB SEAP reporter activity, fold change vs agonist alone” has its median near 0.99; the highest 2% begin near 2.6. Only a selection was taken, and the highest values are over-represented in it overall.
# How the values were obtained:
# [1] = system: RAW-Dual; experiment: NF-kB SEAP reporter activity, fold change vs agonist alone; cytotoxicity flag (confluency mask): not cytotoxic; higher = enhanced NF-kB activity
# How it was run: (§1)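 RAW-Dual macrophages (50,000 cells/well in DMEM, 384-well plates) received 50 nL of library stock by pin tool, then a PRR agonist 1 h later, and were kept at 37 °C, 5% CO2. After 20 hours, supernatant was read for IRF by QuantiLuc luminescence and for NF-κB by QuantiBlue absorbance at 620 nm. Reporter activity is fold change over agonist-alone wells. Cytotoxic wells had IncuCyte confluency below 70% of agonist controls in both mask sets.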
# [2] = system: RAW-Dual; experiment: NF-kB SEAP reporter activity, fold change vs agonist alone; higher = enhanced NF-kB activity; conditions: library stock concentration (final ~1000-fold dilution): 10 mM
# How it was run: as §1
# [3] = system: RAW-Dual; experiment: NF-kB SEAP reporter activity, fold change vs agonist alone; cytotoxicity flag (confluency mask): cytotoxic (confluency <70% of control); higher = enhanced NF-kB activity
# How it was run: as §1
# [4] = agonist: ODN 1826 (TLR9) 0.5 ug/mL
# [5] = agonist: Pam2CSK4 (TLR2/6) 0.1 ug/mL
# [6] = agonist: Pam3CSK4 (TLR2/1) 0.1 ug/mL
# [7] = cytotoxicity flag (confluency mask): not cytotoxic, agonist: Imiquimod (TLR7) […]
# [8] = cytotoxicity flag (confluency mask): not cytotoxic, agonist: MPLA (TLR4) […]
# [9] = cytotoxicity flag (confluency mask): cytotoxic (confluency <70% of control), agonist: MPLA (TLR4) […]
smiles,measurement,setting,value
CC12CC(O)C3CC1(O[C@@H]1O[C@H](CO)[C@@H](O)[C@H](O)[C@H]1O)C3(COC(=O)c1ccccc1)C(=O)O2 (some centres undefined) (library stock concentration (final ~1000-fold dilution): 10 mM),NF-kB SEAP reporter activity,[1]; agonist: LPS (TLR4) 0.1 ug/mL,1.24
same,NF-kB SEAP reporter activity,[1]; [4],1.12
same,NF-kB SEAP reporter activity,[1]; [5],1.1
same,NF-kB SEAP reporter activity,[1]; [6],1.06
CC12CC(O)C3CC1(O[C@@H]1O[C@H](CO)[C@@H](O)[C@H](O)[C@H]1O)C3(COC(=O)c1ccccc1)C(=O)O2 (some centres undefined),NF-kB SEAP reporter activity,[2]; [7],1.03
same,NF-kB SEAP reporter activity,[2]; [8],1.03
CNCCCC1c2ccccc2C=Cc2ccccc21.Cl (library stock concentration (final ~1000-fold dilution): 10 mM),NF-kB SEAP reporter activity,[3]; agonist: LPS (TLR4) 0.1 ug/mL,0.947
same,NF-kB SEAP reporter activity,[3]; [4],0.644
same,NF-kB SEAP reporter activity,[3]; [5],0.63
same,NF-kB SEAP reporter activity,[3]; [6],0.687
CNCCCC1c2ccccc2C=Cc2ccccc21.Cl,NF-kB SEAP reporter activity,"[2]; cytotoxicity flag (confluency mask): cytotoxic (confluency <70% of control), agonist: Imiquimod (TLR7) […]",1.28
same,NF-kB SEAP reporter activity,[2]; [9],1.62
CCCCNNC(=O)c1ccc(Br)cc1 (library stock concentration (final ~1000-fold dilution): 10 mM),NF-kB SEAP reporter activity,[1]; agonist: LPS (TLR4) 0.1 ug/mL,3.15
same,NF-kB SEAP reporter activity,[1]; [4],2.18
same,NF-kB SEAP reporter activity,[1]; [5],0.64
same,NF-kB SEAP reporter activity,[1]; [6],0.656
CCCCNc1ccc(C(=O)OCCN(C)C)cc1.Cl,NF-kB SEAP reporter activity,[2]; [7],0.843
same,NF-kB SEAP reporter activity,[2]; [8],1.04
CCCCNc1ccc(C(=O)OCCN(C)C)cc1.Cl (library stock concentration (final ~1000-fold dilution): 10 mM),NF-kB SEAP reporter activity,[1]; agonist: LPS (TLR4) 0.1 ug/mL,1.38
same,NF-kB SEAP reporter activity,[1]; [4],0.759
same,NF-kB SEAP reporter activity,[1]; [5],1.13
same,NF-kB SEAP reporter activity,[1]; [6],1.17
O=C(CCNNC(=O)c1ccncc1)NCc1ccccc1 (library stock concentration (final ~1000-fold dilution): 10 mM),NF-kB SEAP reporter activity,[1]; agonist: LPS (TLR4) 0.1 ug/mL,0.997
same,NF-kB SEAP reporter activity,[1]; [4],1.03
same,NF-kB SEAP reporter activity,[1]; [5],0.962
same,NF-kB SEAP reporter activity,[1]; [6],0.955
O=C(CCNNC(=O)c1ccncc1)NCc1ccccc1,NF-kB SEAP reporter activity,[2]; [7],0.939
same,NF-kB SEAP reporter activity,[2]; [8],1
CCCCNNC(=O)c1ccc(Br)cc1,NF-kB SEAP reporter activity,[2]; [7],1.95
same,NF-kB SEAP reporter activity,[2]; [8],2.28
CS(=O)(=O)n1cc2c(n1)CN(C1COC(c3cc(F)ccc3F)C(N)C1)C2 (centres undefined) (library stock concentration (final ~1000-fold dilution): 10 mM),NF-kB SEAP reporter activity,[1]; agonist: LPS (TLR4) 0.1 ug/mL,1.1
same,NF-kB SEAP reporter activity,[1]; [4],0.91
same,NF-kB SEAP reporter activity,[1]; [5],1
same,NF-kB SEAP reporter activity,[1]; [6],0.974
CS(=O)(=O)n1cc2c(n1)CN(C1COC(c3cc(F)ccc3F)C(N)C1)C2 (centres undefined),NF-kB SEAP reporter activity,[2]; [7],0.931
same,NF-kB SEAP reporter activity,[2]; [8],1.03
Cc1ccc(-n2nc(C(C)(C)C)cc2NC(=O)Nc2ccc(OCCN3CCOCC3)c3ccccc23)cc1 (library stock concentration (final ~1000-fold dilution): 10 mM),NF-kB SEAP reporter activity,[1]; agonist: LPS (TLR4) 0.1 ug/mL,0.477
same,NF-kB SEAP reporter activity,[1]; [4],0.449
same,NF-kB SEAP reporter activity,[1]; [5],0.129
same,NF-kB SEAP reporter activity,[1]; [6],0.226
O=C(NCCN1CCOCC1)c1ccc(Cl)cc1 (library stock concentration (final ~1000-fold dilution): 10 mM),NF-kB SEAP reporter activity,[1]; agonist: LPS (TLR4) 0.1 ug/mL,1.32
same,NF-kB SEAP reporter activity,[1]; [4],1.86
same,NF-kB SEAP reporter activity,[1]; [5],1.18
same,NF-kB SEAP reporter activity,[1]; [6],1.17
O=C(NCCN1CCOCC1)c1ccc(Cl)cc1,NF-kB SEAP reporter activity,[2]; [7],1.74
same,NF-kB SEAP reporter activity,[2]; [8],1.82
O=C(Cc1ccc(-c2ccc(OCCN3CCOCC3)cc2)cn1)NCc1ccccc1,NF-kB SEAP reporter activity,[2]; [7],2.63
same,NF-kB SEAP reporter activity,[2]; [8],2.26
O=C(Cc1ccc(-c2ccc(OCCN3CCOCC3)cc2)cn1)NCc1ccccc1 (library stock concentration (final ~1000-fold dilution): 10 mM),NF-kB SEAP reporter activity,[1]; agonist: LPS (TLR4) 0.1 ug/mL,4.55
same,NF-kB SEAP reporter activity,[1]; [4],3.36
same,NF-kB SEAP reporter activity,[1]; [5],2
same,NF-kB SEAP reporter activity,[1]; [6],2.39
Cc1ccc(-n2nc(C(C)(C)C)cc2NC(=O)Nc2ccc(OCCN3CCOCC3)c3ccccc23)cc1,NF-kB SEAP reporter activity,[2]; [7],0.455
same,NF-kB SEAP reporter activity,[2]; [8],0.804
C=CC(=O)N1CC(Nc2ncnc3[nH]ccc23)CCC1C (centres undefined) (library stock concentration (final ~1000-fold dilution): 10 mM),NF-kB SEAP reporter activity,[1]; agonist: LPS (TLR4) 0.1 ug/mL,0.655
same,NF-kB SEAP reporter activity,[1]; [4],0.682
same,NF-kB SEAP reporter activity,[1]; [5],0.56
same,NF-kB SEAP reporter activity,[1]; [6],0.738
C=CC(=O)N1CC(Nc2ncnc3[nH]ccc23)CCC1C (centres undefined),NF-kB SEAP reporter activity,[2]; [7],0.572
same,NF-kB SEAP reporter activity,[2]; [8],0.785
CNCCC(Oc1cccc2ccccc12)c1cccs1 (centres undefined),NF-kB SEAP reporter activity,[2]; [9],1.98
CNCCC(Oc1cccc2ccccc12)c1cccs1 (centres undefined) (library stock concentration (final ~1000-fold dilution): 10 mM),NF-kB SEAP reporter activity,[3]; agonist: LPS (TLR4) 0.1 ug/mL,1.1
same,NF-kB SEAP reporter activity,[3]; [4],0.191
same,NF-kB SEAP reporter activity,[3]; [5],0.797
same,NF-kB SEAP reporter activity,[3]; [6],0.525
OCC1OC(c2ccc(Cl)c(Cc3ccc(OC4CCOC4)cc3)c2)C(O)C(O)C1O (centres undefined),NF-kB SEAP reporter activity,[2]; [7],0.973
same,NF-kB SEAP reporter activity,[2]; [8],1.06
OCC1OC(c2ccc(Cl)c(Cc3ccc(OC4CCOC4)cc3)c2)C(O)C(O)C1O (centres undefined) (library stock concentration (final ~1000-fold dilution): 10 mM),NF-kB SEAP reporter activity,[1]; agonist: LPS (TLR4) 0.1 ug/mL,1.12
same,NF-kB SEAP reporter activity,[1]; [4],1.07
same,NF-kB SEAP reporter activity,[1]; [5],0.963
same,NF-kB SEAP reporter activity,[1]; [6],0.983
O=C(Nc1ncc([N+](=O)[O-])s1)c1ccccc1O (library stock concentration (final ~1000-fold dilution): 10 mM),NF-kB SEAP reporter activity,[1]; agonist: LPS (TLR4) 0.1 ug/mL,0.954
same,NF-kB SEAP reporter activity,[1]; [4],1.21
same,NF-kB SEAP reporter activity,[1]; [5],0.573
same,NF-kB SEAP reporter activity,[1]; [6],0.684
COc1ccc(CNC(=O)Nc2ncc([N+](=O)[O-])s2)cc1,NF-kB SEAP reporter activity,[2]; [7],1.2
same,NF-kB SEAP reporter activity,[2]; [8],1.68
COc1ccc(S(=O)(=O)NCc2ccc(C(=O)NCCc3ccc(Cl)cn3)cc2)cc1,NF-kB SEAP reporter activity,[2]; [7],0.318
same,NF-kB SEAP reporter activity,[2]; [8],1.19
